# Source: PubChem BioAssay (NCATS)
# Inconclusive results are not listed. Entries that show only a call come without a potency. Activity calls are given as the source filed them. Unless noted, calls follow the shape of the dose curve; as a rule, active = well fitted inhibition curve with a large enough effect; inconclusive = small, poorly fitted or top-dose-only effect; inactive = flat fitted curve, though single readings scatter.
# Legend:
# [1] = molecular target: Glutathione peroxidase 1 (Homo sapiens) (UniProt P07203); assay: Primary qHTS Assay for Inhibitors of Recombinant Selenoprotein Glutathione Peroxidase 1 (GPX1) (AID 1845191); also: nearly all actives have a fitted effect of over 65% in size
# Procedure, shortened: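 GR-coupled readout: NADPH consumption tracked by fluorescence, ex 340/em 450 nm, at t=0 and after 15 min at RT. Final mix 10 nM GPX1, 1 mM GSH, 0.5 mM CHP, 0.5 mM NADPH, 100 nM GR, 0.01% BSA, following 30 min enzyme–compound preincubation.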
# [2] = molecular target: Phospholipid hydroperoxide glutathione peroxidase GPX4 (Homo sapiens) (UniProt P36969); assay: Primary qHTS Assay for Inhibitors of Recombinant Selenoprotein Glutathione Peroxidase 4 (GPX4) (AID 1845192); also: nearly all actives have a fitted effect of over 65% in size; as to activity change, negative = inhibition: series mostly up to about 50 µM
# Procedure, shortened: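 Steps: GPX4 plus compound, 30 min RT; add GR/GSH/NADPH master mix; start with cumene hydroperoxide; read 340/450 nm fluorescence at 0 and 15 min. Finals were 200 nM GPX4, 1 mM GSH, 0.5 mM CHP, 0.5 mM NADPH, 100 nM GR.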
# [3] = qHTS drug screen for cell cycle checkpoint inhibitors in PARPi-resistant BRCA-mutant ovarian cancer cell lines. (AID 1963452; calls by dose curve); conditions: PEO1/OlaR viability, CellTiter-Glo luminescence, 96 h; for Z-AUC: stronger effect = lower value
# Procedure, shortened: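 PEO1, PEO4 and PEO1/OlaR ovarian cancer cells, 600 per well, exposed 96 h at 37C to a dilution series. Viability read by CellTiter-Glo luminescence, normalized to DMSO and empty wells; activity summarized as Z-AUC.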
# Potency is read from the fitted curve at half-maximal effect.
# Glutathione peroxidase 1 (Homo sapiens), sequence (P07203 whole entry, looked up): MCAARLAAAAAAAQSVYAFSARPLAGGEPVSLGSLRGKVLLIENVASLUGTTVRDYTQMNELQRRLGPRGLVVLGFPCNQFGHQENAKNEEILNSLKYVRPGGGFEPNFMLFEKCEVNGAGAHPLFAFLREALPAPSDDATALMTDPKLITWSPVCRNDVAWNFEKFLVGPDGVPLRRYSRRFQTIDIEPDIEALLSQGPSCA
# Phospholipid hydroperoxide glutathione peroxidase GPX4 (Homo sapiens), sequence (P36969 whole entry, looked up): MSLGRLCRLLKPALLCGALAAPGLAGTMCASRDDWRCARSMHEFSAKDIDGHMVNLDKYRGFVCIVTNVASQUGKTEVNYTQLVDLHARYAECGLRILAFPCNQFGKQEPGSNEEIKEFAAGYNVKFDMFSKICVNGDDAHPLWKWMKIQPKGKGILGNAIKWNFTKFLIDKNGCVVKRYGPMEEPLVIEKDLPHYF
structure (smiles),measurement,setting,value
O=C(O)[C@@H]1C(=CCO)O[C@@H]2CC(=O)N12,Potency,[1],inactive
same,Potency,[2],inactive
CC(C)(C)NCC(O)COc1ccccc1C1CCCC1 (configuration not stated),Potency,[1],inactive
same,Potency,[2],inactive
CC(C)C[C@H](NC(=O)[C@@H](Cc1c[nH]c2ccccc12)NC(=O)[C@H](Cc1ccc(O)cc1)NC(=O)[C@H](CO)NC(=O)[C@H](Cc1c[nH]c2ccccc12)NC(=O)[C@H](Cc1cnc[nH]1)NC(=O)[C@@H]1CCC(=O)N1)C(=O)N[C@@H](CCCN=C(N)N)C(=O)N1CCC[C@H]1C(=O)NCC(N)=O,Potency,[1],inactive
same,Potency,[2],inactive
NC(=O)C1CCCN1C(=O)C(Cc1cnc[nH]1)NC(=O)C1CCC(=O)N1 (configuration not stated),Potency,[1],inactive
same,Potency,[2],inactive
Cc1cc(CC(C)C[Si](C)(O[Si](C)(C)C)O[Si](C)(C)C)c(O)c(-n2nc3ccccc3n2)c1 (configuration not stated),Potency,[1],inactive
same,Potency,[2],inactive
CO/N=C(\C(=O)N[C@@H]1C(=O)N2C(C(=O)O)=C(Cn3ccc(=N)n3CCO)CS[C@H]12)c1csc(N)n1,Potency,[1],18 µM (active)
same,Potency,[2],inactive
CCCCCCCCCCCCCCCC(=O)OCC(=O)[C@@]1(O)[C@H](C)C[C@H]2[C@@H]3CCC4=CC(=O)C=C[C@]4(C)[C@@]3(F)[C@@H](O)C[C@@]21C,Potency,[1],inactive
same,Potency,[2],inactive
O=C(OC[C@H]1O[C@@H](OC(=O)c2cc(O)c(O)c(O)c2)[C@H](O)[C@@H](OC(=O)c2cc(O)c(O)c(O)c2)[C@@H]1O)c1cc(O)c(O)c(O)c1,Potency,[1],inactive
same,Potency,[2],inactive
OC[C@H]1O[C@@H](OC[C@H]2O[C@@H](O[C@@H]3[C@@H](O)[C@H](O)O[C@H](CO)[C@H]3O)[C@H](O)[C@@H](O[C@@H]3O[C@H](CO)[C@@H](O)[C@H](O)[C@H]3O)[C@@H]2O)[C@H](O)[C@@H](O)[C@@H]1O,Potency,[1],inactive
same,Potency,[2],inactive
CCCCC(=O)O[C@]1(C(=O)COC(C)=O)CC[C@H]2[C@@H]3CCC4=CC(=O)C=C[C@]4(C)[C@H]3[C@@H](O)C[C@@]21C,Potency,[1],inactive
same,Potency,[2],inactive
CN(CCCCCCN(C)C(=O)Oc1ccc[n+](C)c1)C(=O)Oc1ccc[n+](C)c1,Potency,[1],inactive
same,Potency,[2],inactive
Cn1c(=O)cc(N2CCC[C@@H](N)C2)n(Cc2cc(F)ccc2C#N)c1=O,Potency,[1],inactive
same,Potency,[2],inactive
CC(=O)OC1CCC2(C)C(=CCC3C2CCC2(C)C(c4cccnc4)=CCC32)C1 (configuration not stated),Potency,[1],inactive
same,Potency,[2],inactive
CO[C@H]1O[C@@H]2O[C@@]3(C)CC[C@H]4[C@H](C)CC[C@@H]([C@@H]1C)[C@@]24OO3,Potency,[1],inactive
same,Potency,[2],inactive
COc1ccc(CNc2nc(N3CCC[C@H]3CO)ncc2C(=O)NCc2ncccn2)cc1Cl,Potency,[1],inactive
same,Potency,[2],inactive
CCCCC[C@H](O)/C=C/[C@@H]1[C@@H](C/C=C/CCCC(=O)O)[C@@H](O)C[C@H]1O,Potency,[1],inactive
same,Potency,[2],inactive
CCCCCCO[C@@H](C)c1cccc(-c2csc(NC(=O)c3cc(Cl)c(/C=C(\C)C(=O)O)c(Cl)c3)n2)c1OC,Potency,[1],inactive
same,Potency,[2],2.51 µM (active)
C[C@H]1C[C@H]2[C@H]3CCC4=CC(=O)C=C[C@]4(C)[C@@]3(F)[C@@H](O)C[C@]2(C)[C@@]1(OC(=O)c1ccccc1)C(=O)CO,Potency,[1],inactive
same,Potency,[2],inactive
CC(C)(C)NCC(O)COc1ccccc1C#N (configuration not stated),Potency,[1],inactive
same,Potency,[2],inactive
CC1CCCC(C)N1C(=S)Nc1cccc(C(F)(F)F)c1 (configuration not stated),Potency,[1],22.7 µM (active)
same,Potency,[2],11.2 µM (active)
CCCCCCCCCC(=O)OC1(c2ccc(Cl)cc2)CCN(CCCC(=O)c2ccc(F)cc2)CC1,Potency,[1],inactive
same,Potency,[2],inactive
CCC1OC(=O)[C@H](C)C(=O)[C@H](C)[C@@H](OC2O[C@H](C)C[C@H](N(C)C)[C@H]2O)[C@](C)(OC)C[C@@H](C)C(=O)[C@@H](C)[C@@H]2N(CCCCn3cnc(-c4cccnc4)c3)C(=O)O[C@]12C (some centres not stated),Potency,[1],inactive
same,Potency,[2],inactive
C[C@](C#N)(COc1cc(C#N)ccc1C(F)(F)F)NC(=O)c1ccc(SC(F)(F)F)cc1,Potency,[1],inactive
same,Potency,[2],inactive
CCOc1ccc(Cc2cc([C@@]34OC[C@@](CO)(O3)[C@@H](O)[C@H](O)[C@H]4O)ccc2Cl)cc1,Potency,[1],inactive
same,Potency,[2],inactive
CNc1ncc(-c2ccc3c(=O)c(C(=O)O)cn(C4CC4)c3c2C)cc1C,Potency,[1],inactive
same,Potency,[2],inactive
C=C1CC[C@H](O)C/C1=C\C=C1/CCC[C@]2(C)[C@@H]([C@H](C)CC[C@H](O)C(C)(C)O)CC[C@@H]12,Potency,[1],inactive
same,Potency,[2],14.1 µM (active)
C[C@]12C=CC(=O)C=C1CC[C@@H]1[C@@H]2[C@@H](O)C[C@@]2(C)[C@H]1CC[C@]2(O)C(=O)COP(=O)(O)O,outcome,[1],inactive [at 9.52 µM]
same,outcome,[2],inactive [at 9.73 µM]
OC(c1ccccc1)(c1ccccc1)C12CC[N+](CCOCc3ccccc3)(CC1)CC2,Potency,[1],inactive
same,Potency,[2],inactive
CC(C)OC(=O)[C@H](C)N[P@@](=O)(OC[C@H]1O[C@@H](n2ccc(=O)[nH]c2=O)[C@](C)(F)[C@@H]1O)Oc1ccccc1,Potency,[1],inactive
same,Potency,[2],inactive
CC(C=CC1=C(C)CCCC1(C)C)=CC=CC(C)=CC(=O)Oc1c(C)c(C)c2c(c1C)CC[C@@](C)(CCC[C@H](C)CCC[C@H](C)CCCC(C)C)O2,outcome,[1],inactive [at 4.49 µM]
same,outcome,[2],inactive [at 4.52 µM]
C=C[C@]1(C)C[C@@H](OC(=O)CSC2C[C@H]3CC[C@@H](C2)N3C)C2(C)[C@H](C)CCC3(CCC(=O)[C@H]32)[C@@H](C)[C@@H]1O (some centres not stated),Potency,[1],inactive
same,Potency,[2],inactive
Cc1oc(=O)oc1COC(=O)N1CC[C@@H](N2CC/C(=C\C3=C(C(=O)O)N4C(=O)[C@@H](NC(=O)/C(=N/O)c5nsc(N)n5)[C@H]4SC3)C2=O)C1,Potency,[1],7.18 µM (active)
same,Potency,[2],10 µM (active)
CCCCC(CC)COc1ccc(-c2nc(-c3ccc(OC)cc3)nc(-c3ccc(OCC(CC)CCCC)cc3O)n2)c(O)c1 (configuration not stated),"activity, negative = inhibition",[1],-11% [at 4.49 µM] (inactive)
same,"activity change, negative = inhibition",[2],-23.8% [at 4.52 µM] (inactive)
CC=CC1=C(C(=O)O)N2C(=O)[C@@H](NC(=O)[C@H](N)c3ccc(O)cc3)[C@H]2SC1,Potency,[1],7.85 µM (active)
same,Potency,[2],inactive
CC(C)(O)C1CCC(Nc2ccc3ncc(-c4cccc(C(F)(F)F)c4)n3n2)CC1 (configuration not stated),Potency,[1],inactive
same,Potency,[3],5.49 µM (active)
same,Z-AUC,[3]; measured here: PEO1 parental Z-AUC,-1.03
same,Z-AUC,[3]; measured here: PEO4 Z-AUC,-1.21
